HT1080NT lethal = qHTS for induction of synthetic lethality in tumor cells producing 2HG: qHTS for the HT-1080-NT fibrosarcoma cell line; HT-1080-NT fibrosarcoma viability, CellTiter-Glo ATP luminescence, 48 h; Potency, µM (highest dose often 46.1 µM), for the others: at the top dose activity, negative = less viability, hits mostly cytotoxic; 360,000 tested, 1.6% active;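 note: NT is the 2HG producing partner of a matched IDH1 knockdown line; potency is the fitted concentration of half-maximal effect; 0% = DMSO-treated cells and -100% = media-only wells without cells; nearly all actives have a fitted effect of over 55% in size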
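Compounds were tested in concentration-response format on HT-1080-NT cells for 48 hours at 37 degrees C. Cell viability came from CellTiter-Glo luminescence; curves were classified by r2, response magnitude and activity.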
DT40 TDP1 no CPT = qHTS for Inhibitors of human tyrosyl-DNA phosphodiesterase 1 (TDP1): qHTS in cells in absence of CPT | DT40 Tdp1-/- hTDP1 cells, no CPT, ATP luminescence, 48 h | Potency, µM (doses to about 46.2 µM), without a hit: top-dose activity change, negative = growth inhibition, hits mostly inhibitors | 420,000 tested, 15% active; note: potency is the fitted concentration of half-maximal effect; nearly all actives have a fitted effect of over 55% in size
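Chicken DT40 Tdp1-/- cells stably complemented with human TDP1 were seeded at 400 cells/well with DMSO in place of 20 nM camptothecin. After compound pinning, cells grew at least 48 hr at 37 °C; viability read by CellTiter-Glo luminescence.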
HT1080 IDH1KD tx = qHTS for induction of synthetic lethality in tumor cells producing 2HG: qHTS for the HT-1080-IDH1KD cell line; AID 686971, 2013; 360,000 tested, 2% active; Potency, µM (top dose mostly 46.1 µM), for the others: at the highest dose activity, negative = toxicity, usual class: cytotoxic; HT-1080 IDH1 knockdown viability, ATP luminescence, 48 h;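 note: potency is the fitted concentration of half-maximal effect; 0% = DMSO wells and -100% = cell-free medium wells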
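Cytotoxicity counter-line: IDH1KD HT-1080, 48 h, CellTiter-Glo. Curves classed by r2, magnitude and activity.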
IL1B secr inh = qHTS for Inhibitors of Inflammasome Signaling: IL-1-beta AlphaLISA Primary Screen | THP-1 LPS/ATP IL-1B secretion, AlphaLISA, 16 h; active compounds read low | activity change, % at 57.5 µM | 360,000 tested, 4.7% active | AID 743279, 2014; in the data active = activity change below about -50%; inconclusive = mostly about -30% to -49%
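Secreted IL-1B measured by AlphaLISA bead assay after 16 h compound exposure of THP-1 cells; compounds (final up to 57.5 uM) added 1 h before LPS (250 ng/mL) and ATP (1.25 mM) stimulation; lower signal means less secretion.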
DT40 TDP1 CPT = qHTS for Inhibitors of human tyrosyl-DNA phosphodiesterase 1 (TDP1): qHTS in cells in presence of CPT | 420,000 tested, 12% active | chicken DT40 Tdp1-/-;hTDP1 cells + 20 nM CPT, ATP luminescence, 48 h | Potency, µM (top dose mostly 46.2 µM), for inactives: at the top dose activity change, negative = growth inhibition, usual class: inhibitors | AID 686979, 2013; note: potency is the fitted concentration of half-maximal effect; nearly all actives have a fitted effect of over 55% in size
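Chicken DT40 Tdp1-/- cells stably complemented with human TDP1 were seeded at 400 cells/well in medium containing 20 nM camptothecin, exposed to pin-transferred compounds, and grown at 37 °C for at least 48 hr. Viability was read as ATP luminescence.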
An asterisk follows results filed as active; ? = inconclusive; . = not tested or not shown; ! = a repeat was not active; [ ] = dose if it differs, or a comment. Only some compounds are listed: those with a hit (about 19% of all), similar ones and a draw of the others. Unless noted, calls come from the whole dose curve; as a rule, active = well fitted curve in the direction sought with a large enough effect; inconclusive = small, poorly fitted or top-dose-only effect, or another doubt; inactive = no such curve, though single readings can be large; an effect the other way counts as inactive or inconclusive. Unless noted, % is set by controls: 0 for no effect and ±100 for the full control effect.

SMILES | HT1080NT lethal | DT40 TDP1 no CPT | HT1080 IDH1KD tx | IL1B secr inh | DT40 TDP1 CPT
Cc1nnc2c(N3CCN(C(=O)c4ccco4)CC3)nc3ccccc3n12 | -0.3% | ? | -0.5% | 21.3 | ?
COCc1ccc(-c2c(-c3ccc(OC)cc3)oc(=O)c3cc(OC)c(OC)cc23)cc1 | -9.8% | 23.1µM* | -14.7% | 28.1 | ?
CCc1ccccc1NC(=O)CSc1nc2c(c(=O)[nH]1)CN(Cc1ccccc1OC)CC2 | . | -27.0% | . | . | ?
Cc1cc(C)c2nccc(C)c2c1 | . | 2.6% | . | . | -11.8%
O=C(C1CCC(Cn2c(=O)c3sccc3n(Cc3ccccc3F)c2=O)CC1)N1CCOCC1 (stereo not given) | . | ? | . | . | 16.4µM*
COc1ccccc1NS(=O)(=O)c1cccc(C(=O)NCC(c2cccs2)N(C)C)c1 (stereo not given) | -4.2%[9.24 µM] | -16.9% | -1.2% | 10.1 | ?
OCC[C@@H]1C[C@@H](O)[C@H](O)[C@]2(CCc3ccccc3CO2)O1 | -0.3% | 2.5% | -0.3% | 28.7 | -17.9%
COc1ccc(S(=O)(=O)N2CCN(c3cc(-c4ccccc4)nc4ncnn34)CC2)cc1 | -6.7% | 16.4µM* | ? | -68.7* | 20.6µM*
CC(C)(C)C1CCc2c(sc(NC(=O)CCC(=O)O)c2C(=O)Nc2ccccc2C(F)(F)F)C1 (stereo not given) | . | 20.6µM* | . | . | 16.4µM*
Cc1ccc(N(Cc2cc3ccccc3[nH]c2=O)C(=O)c2cccs2)cc1C | 13.9% | 18.4µM* | 17.2% | -27.8 | ?
O=C(Nc1cc(F)ccc1F)N1CCN(c2ccnc3cc(Cl)ccc23)CC1 | -8.2% | 5.17µM* | -3.5% | ? | 4.11µM*
COc1ccc(Cl)cc1Nc1ncnc2c1c(-c1ccccc1)cn2-c1ccccc1 | . | -4.8% | . | . | -7.4%
Cc1cc(SCC(=O)N2CCN(C(=O)c3ccco3)CC2)c(C)cc1Br | -2.6% | -25.6% | 0.5% | 2.2 | -28.0%
O=C(CSc1nc2ccccc2c(=O)n1Cc1ccccc1)Nc1ccc(Br)cc1C(=O)O | -16.1% | -27.4% | -9.3% | -0.2 | -24.0%
S=C(N/N=C/c1ccc(Br)cc1)N1CCCCC1 | -15.8% | ? | -25.9% | -7.7 | 1.16µM*
COc1ccc(CNC(=S)NC2CCCC2)cc1 | -1.4% | ? | 0.6% | 2.3 | ?
CCc1ccc(CNC(=O)c2ccc(CS(=O)(=O)Cc3ccccc3C)o2)cc1 | . | 20.6µM* | . | . | 20.6µM*
O=C(c1ccc(Cl)c(S(=O)(=O)NCc2ccco2)c1)N1CCN(c2ccc(F)cc2)CC1 | -15.0% | 23.1µM* | -16.9% | -2.2 | 16.4µM*
CCN(CC)CCN(CC(=O)Nc1c(C)cc(C)cc1C)C(=O)c1ccccc1 | -4.8% | 3.1% | -2.6% | -68.4* | -16.5%
CCOC(=O)C1CC(=NO)c2ccc(OC)c(OC)c2C1 (stereo not given) | 20.4% | ? | 6.9% | 15.0 | -8.0%
CCN([C@H](CO)CC(C)C)S(=O)(=O)c1ccccc1 | -0.7% | ? | 7.2% | 44.2 | ?
COc1ccccc1N1CCN(C(=O)c2cccc(N3C(=O)C4C5C=CC(C5)C4C3=O)c2)CC1 (stereo not given) | 4.0% | ? | 6.1% | 15.8 | ?
CC(C)NC(=O)c1ccc(NC(=O)N2CCCCc3ccccc32)cc1 | . | ? | . | . | -20.7%
Cc1nc(C)n(CC(=O)N2CCCC(C(=O)c3ccc(Cl)cc3C)C2)n1 (stereo not given) | -1.0% | 18.4µM* | -2.9% | 5.1 | 0.411µM*
CC(C)(C)C1CCC(=O)N(CCC#N)CC1 (stereo not given) | 12.5% | 3.7% | 9.3% | -3.9 | -9.8%
SMILES | HT1080NT lethal | DT40 TDP1 no CPT | HT1080 IDH1KD tx | IL1B secr inh | DT40 TDP1 CPT
COc1cc2ccccc2cc1C(=O)Nc1ccc(Br)cn1 | 2.1% | -7.5% | 0.1% | 15.7 | ?
O=c1[nH]c(=O)n([C@@H]2O[C@H](CO)[C@@H](O)[C@H]2O)cc1F | . | 0.0596µM* | . | . | 0.106µM*
O=C(Cc1ccc(NC(=O)C2CCN(C(=O)C3CCCC3)CC2)cc1)Nc1ccc(C(=O)N2CCOCC2)cc1 | 9.1% | -19.4% | 4.6% | ? | ?
C/C=C/c1ccc(Oc2nnnn2-c2ccc(C(N)=O)cc2)c(OC)c1 | -3.3% | 20.6µM* | -12.4% | 8.9 | 14.6µM*
COc1ccc(-c2c(C#Cc3ccsc3)c3ccccc3n2C)cc1 | -12.4% | 23.1µM* | -1.0% | 21.0 | 20.6µM*
Cc1cc(O)c(C(C)C)cc1NC(=O)c1cccc(Cl)c1 | 5.3% | -21.9% | -0.8% | ? | -25.4%
CCCn1c(SCC(=O)NC2CCCCC2)nnc1-c1ccco1 | ? | -22.5% | 16.4% | 0.0 | 11.5%
COc1ccc(CCNc2ccc(C(CC(N)=O)NC(=O)c3cc(C)cc(C)c3)cc2[N+](=O)[O-])cc1 (stereo not given) | 10.1% | -15.4% | 11.6% | 11.7 | -2.8%
CCOC(=O)c1c(N2C(=O)CC(Sc3ccccc3C(=O)O)C2=O)sc(C)c1C (stereo not given) | -0.1% | ? | -3.6% | -10.8 | 23.1µM*
CC(=O)Nc1cccc(-c2cc(NC(C)=O)c3ncc(-c4cccc(C(F)(F)F)c4)n3c2)c1 | -25.0% | 23.1µM* | 0.0% | -2.7 | 25.9µM*
CC1CCCC(C)N1CC(O)COC1CCC(C(C)(C)C)CC1 (stereo not given) | -16.9% | 20.6µM* | -27.6% | 0.0 | 23.1µM*
CCOc1ccc(Cl)cc1-c1cc(C(=O)Nc2ccc(Br)cc2)[nH]n1 | -29.0% | 18.4µM* | ? | -24.4 | 23.1µM*
CCCC1CCC(=C(C#N)C(N)=O)CC1 (stereo not given) | 0.9% | 24.4% | -1.7% | -1.2 | 20.3%
O=C(NCCC(=O)N1CCN(Cc2c(F)cccc2Cl)CC1)c1ccc(Cl)cc1 | -7.3% | ? | -10.8% | -4.0 | ?
CCOc1ccc(Cl)cc1-c1cc(C(=O)NCCc2ccncc2)[nH]n1 | 0.0% | -103.8% | -17.7% | -5.6 | -103.4%
COc1ccc(C(=O)CC(=O)C(=O)Nc2ccccc2Cl)cc1 | -15.1% | 10.3µM* | 4.6% | 43.1 | 13µM*
N#Cc1ccc(C(C(=O)NC2CCCCC2)n2c(=O)c(-c3ccco3)nc3ccccc32)cc1 (stereo not given) | -8.4% | 16.4µM* | -3.4% | ? | 14.6µM*
CC[C@]12C(=O)N(C)C[C@H]([C@@H]3C(=O)N(Cc4ccccc4)C(=O)[C@@H]31)N2C(=O)c1ccc(C(F)(F)F)cc1 | 20.0% | -7.4% | 6.7% | -22.3 | -11.2%
O=C(Nc1ccccc1)Nc1ncc([N+](=O)[O-])s1 | 9.2µM* | 4.61µM* | 9.2µM* | -87.3* | 6.51µM*
CCCCNc1ccc(C(=O)OCCN(C)C)cc1 | 6.3% | ? | 0.1% | 31.0 | 13µM*!
CCCCOc1ccc(CNC(=O)Cc2ccc(NC(=O)N3CCCCc4ccccc43)cc2)cc1 | . | 16.4µM* | . | . | 14.6µM*
